This passage reports outcome and AC50 results from PubChem BioAssay (EPA / NIEHS).

Inconclusive results are not listed. The source made the active and inactive calls. The calls were made as follows, unless noted: active = hit-call score of the fitted dose curve at least 0.9, where 1 is the maximum; inactive = score below 0.9.

Assay [1] can be described thus: ATG_NFI_CIS: Attagene CIS-FACTORIAL HepG2 Assay for human Nuclear Factor I (NFI) (AID 2282989). The note with it: HepG2 cis-regulatory reporter, NFI response element transcription; actives raise or lower the signal. The procedure, abridged:
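Multiplexed cis-reporter system in human HepG2 cells reports native TF activity as reporter mRNA induction 24 h post-dose. Fragments labelled with 6-FAM, HpaI-digested and resolved by capillary electrophoresis; activity fitted both directions versus DMSO.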

Assay [2] addresses Myc proto-oncogene protein (Homo sapiens) (UniProt P01106). Kind of assay: ATG_Myc_CIS: Attagene CIS-FACTORIAL HepG2 Assay for human Myelocytomatosis (Myc) Proto-Oncogene Transcription Factor (AID 2282990). Particulars: HepG2, Attagene cis-reporter transcription factor activity; actives raise or lower the signal. The procedure, abridged: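 Fluorescence intensity of reporter-specific cDNA fragments, separated by capillary electrophoresis, gives the signal. Transfected HepG2 cells carrying cis-promoter reporter constructs are incubated with compound for 24 h; DMSO serves as baseline.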

Assay [3] is described as follows: ATG_NF_kB_CIS: Attagene CIS-FACTORIAL HepG2 Assay for human Nuclear Factor Kappa B (NF-kB) (AID 2282991). The note with it: HepG2 Attagene cis-factorial NF-kB reporter mRNA; actives raise or lower the signal. A digest of the protocol: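 HepG2 cells transiently transfected with multiplexed cis-element reporter units measuring endogenous transcription factor activity; reporter mRNA read 24 h after dosing by RT-PCR, fluorescent labelling, HpaI digestion and capillary electrophoresis. Bidirectional fit against DMSO baseline.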

The nature of assay [4]: ATG_NRF2_ARE_CIS: Attagene CIS-FACTORIAL HepG2 Assay for human Nuclear Factor Erythroid 2 Related Factor 2 (NFR2) response to Antioxidant Response Elements (ARE) (AID 2282992). The note with it: HepG2 Attagene ARE/NRF2 reporter, transcription factor activity; actives raise or lower the signal. The procedure, abridged:
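Endogenous transcription factor activity read out as reporter transcript levels (RT-PCR plus capillary electrophoresis, fluorescence) in transiently transfected HepG2 cells. Measured at 24 h after dosing; gain or loss of signal fitted versus DMSO.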

The nature of assay [5]: ATG_Oct_MLP_CIS: Attagene CIS-FACTORIAL HepG2 Assay for human Octamer-Binding Transcription Factor (Oct) (AID 2282993). Particulars: HepG2 Attagene cis-factorial Oct reporter, mRNA; actives raise or lower the signal. A digest of the protocol:
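After 24 h compound exposure, transfected HepG2 cells were lysed for total RNA; reporter-specific cDNA was PCR-amplified, fluorescently labelled and sized by capillary electrophoresis. Bidirectional curve fitting used DMSO as baseline.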

In assay [6] the target is Cellular tumor antigen p53 (Homo sapiens) (UniProt P04637). Kind of assay: ATG_p53_CIS: Attagene CIS-FACTORIAL HepG2 Assay for human p53 Transcription Factor (AID 2282994). The note with it: HepG2 p53 cis-element reporter, Attagene mRNA; actives raise or lower the signal. The procedure, abridged:
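Endogenous p53 activity read in transiently transfected HepG2 from a cis-element-driven reporter transcript after 24 h exposure. RNA reverse-transcribed, PCR-amplified, fluorescently labelled and sized by capillary electrophoresis; gain or loss fitted against DMSO baseline.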

The target in assay [7] is human Peroxisome Proliferator-activated Receptor alpha (PPARa), PPARA (gene 5465) (UniProt Q07869). As to the kind of experiment: ATG_PPARa_TRANS: Attagene TRANS-FACTORIAL HepG2 Assay for human Peroxisome Proliferator-activated Receptor alpha (PPARa) (AID 2283001; active = hit-call score of the fitted dose curve at least 0.9, where 1 is the maximum). A digest of the protocol: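 HepG2, transient MRTU transfection, 24 h treatment. RT-PCR → FAM labelling → capillary electrophoresis. Fit vs DMSO, positive direction.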

For assay [8], the target named is Peroxisome proliferator-activated receptor gamma (Homo sapiens) (UniProt P37231). As to the kind of experiment: ATG_PPARg_TRANS: Attagene TRANS-FACTORIAL HepG2 Assay for human Peroxisome Proliferator-activated Receptor-gamma (PPARg) (AID 2283007; active = hit-call score of the fitted dose curve at least 0.9, where 1 is the maximum). A digest of the protocol: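 HepG2 cells transiently transfected with multiplexed GAL4-UAS reporter units and exogenous chimeric NR-Gal4 proteins; reporter mRNA quantified after 24 h compound exposure by RT-PCR, fluorescent labelling, HpaI digestion and capillary electrophoresis; gain-of-signal fitted versus DMSO baseline.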

For assay [9], the target named is Nuclear receptor subfamily 1 group I member 2 (Homo sapiens) (UniProt O75469). As to the kind of experiment: ATG_PXR_TRANS: Attagene TRANS-FACTORIAL HepG2 Assay for human Pregnane X Receptor (PXR) (AID 2283008; active = hit-call score of the fitted dose curve at least 0.9, where 1 is the maximum). A digest of the protocol:
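Transactivation by exogenous PXR–GAL4 fusion measured as reporter transcript induction after 24 h compound treatment of transfected human HepG2 cells. Read-out via RT-PCR and capillary electrophoresis of labelled fragments, fitted upward relative to DMSO.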

The target in assay [10] is human Peroxisome Proliferator-activated Receptor delta (PPARd), PPARD (gene 5467) (UniProt Q03181). Kind of assay: ATG_PPARd_TRANS: Attagene TRANS-FACTORIAL HepG2 Assay for human Peroxisome Proliferator-activated Receptor delta (PPARd) (AID 2283002; active = hit-call score of the fitted dose curve at least 0.9, where 1 is the maximum). A digest of the protocol:
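Fluorescence from capillary electrophoresis of labelled RT-PCR reporter fragments gives the signal; DMSO sets baseline. Cells: HepG2 transiently carrying GAL4-UAS reporter units plus chimeric nuclear receptor-Gal4 proteins, exposed to chemicals for 24 h.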

The target of assay [11] is human RAR-related Orphan Receptor beta (RORb), RORB (gene 6096) (UniProt Q92753). Kind of assay: ATG_RORb_TRANS: Attagene TRANS-FACTORIAL HepG2 Assay for human RAR-related Orphan Receptor beta (RORb) (AID 2283010; active = hit-call score of the fitted dose curve at least 0.9, where 1 is the maximum). The procedure, abridged: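 Read-out is reporter mRNA induction, quantified by RT-PCR with fluorescent capillary electrophoresis, 24 h post-dose in transiently transfected HepG2 expressing exogenous NR-Gal4 chimera. Activity fitted upward versus DMSO.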

Assay [12] deals with Retinoic acid receptor alpha (Homo sapiens) (UniProt P10276). Kind of assay: ATG_RARa_TRANS: Attagene TRANS-FACTORIAL HepG2 Assay for human Retinoic Acid Receptor alpha (RARa) (AID 2283005; active = hit-call score of the fitted dose curve at least 0.9, where 1 is the maximum). A digest of the protocol: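 HepG2 transiently transfected with multiplex GAL4-UAS reporter units including a human RARa–GAL4 chimera; 24 h compound exposure. Reporter mRNA quantified by RT-PCR, 6-FAM labeling and capillary electrophoresis; gain of signal versus DMSO.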

The target of assay [13] is human Retinoic Acid Receptor gamma (RARg), RARG (gene 5916) (UniProt P13631). As to the kind of experiment: ATG_RARg_TRANS: Attagene TRANS-FACTORIAL HepG2 Assay for human Retinoic Acid Receptor gamma (RARg) (AID 2283009; active = hit-call score of the fitted dose curve at least 0.9, where 1 is the maximum). A digest of the protocol:
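Transactivation of exogenous RARg-Gal4 fusion measured as reporter transcript induction after 24 h in transfected HepG2 cells. RNA reverse-transcribed, amplified, fluorescently labeled and resolved by capillary electrophoresis; increase relative to DMSO.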

Assay [14] can be described thus: BSK_3C_TissueFactor: BioMAP Diversity Plus: 3C Assay for Tissue Factor Biomarker Activity (AID 2282997). The note with it: BioMAP 3C HUVEC, tissue factor biomarker readout; actives raise or lower the signal. A digest of the protocol:
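Readout: Tissue Factor ELISA. Cells: human primary umbilical vein endothelium. Time: 24 h after dosing. Analysis: bidirectional fit, DMSO baseline.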

The nature of assay [15]: BSK_3C_uPAR: BioMAP Diversity Plus: 3C Assay for Urokinase-type plasminogen activator receptor (uPAR) Biomarker Activity (AID 2282998). The note with it: BioMAP 3C HUVEC, uPAR biomarker ELISA; actives raise or lower the signal. The procedure, abridged:
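Values derive from bidirectional curve fitting relative to DMSO, which served as baseline of activity. uPAR was measured by ELISA in human umbilical vein endothelial primary cultures 24 h after compound addition.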
(ELISA stands for enzyme-linked immunosorbent assay.)

Assay [16] is described as follows: BSK_3C_VCAM1: BioMAP Diversity Plus: 3C Assay for Vascular cell adhesion molecule 1 (VCAM1) Biomarker Activity (AID 2282999). Particulars: BioMAP 3C HUVEC, VCAM1 ELISA, cytokine-stimulated; actives raise or lower the signal. A digest of the protocol:
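HUVEC primary cells, 24 h compound exposure; VCAM-1 by ELISA; gain/loss of signal fitted bidirectionally vs DMSO baseline.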

A short description of assay [17]: BSK_4H_Eotaxin3: BioMAP Diversity Plus: 4H Assay for Eotaxin 3 Biomarker Activity (AID 2283000).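 Also: CCL26 protein level quantified by ELISA in parallel with SRB cytotoxicity check.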 The note with it: primary human endothelial cells (HUVEC); actives raise or lower the signal. A digest of the protocol: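 HUVEC, 24 h post-dose, ELISA for Eotaxin-3/CCL26. Gain or loss of signal fitted bidirectionally vs DMSO baseline.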
Read-out in assay [18]: Intercellular Adhesion Molecule 1 (ICAM1), ICAM1 (gene 3383)
Kind of assay: BSK_3C_ICAM1: BioMAP Diversity Plus: 3C Assay for Intercellular Adhesion Molecule 1 (ICAM1) Biomarker Activity (AID 2283003). Particulars: primary human endothelial cells (HUVEC); actives raise or lower the signal. The procedure, abridged: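 ELISA readout of ICAM1 in human umbilical vein endothelial cells in the 3C system, taken 24 h post-dose. Gain or loss of signal versus DMSO was fitted in both directions, with SRB total-protein staining run in parallel.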

Assay [19] in a line: BSK_3C_Proliferation: Cell Proliferation Assessment in the BioMAP Diversity Plus: 3C Assay (AID 2283006). The note with it: primary human endothelial cells (HUVEC). The procedure, abridged:
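Proliferation as total protein: sulforhodamine B (0.1%) stain of TCA-fixed subconfluent human umbilical vein endothelial cells, absorbance 560 nm, 48 h after dosing. Activity fitted in both directions against DMSO baseline.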

Chain of human Peroxisome Proliferator-activated Receptor delta (PPARd), PPARD (gene 5467) (Q03181 whole entry, looked up, the tested form may be a part): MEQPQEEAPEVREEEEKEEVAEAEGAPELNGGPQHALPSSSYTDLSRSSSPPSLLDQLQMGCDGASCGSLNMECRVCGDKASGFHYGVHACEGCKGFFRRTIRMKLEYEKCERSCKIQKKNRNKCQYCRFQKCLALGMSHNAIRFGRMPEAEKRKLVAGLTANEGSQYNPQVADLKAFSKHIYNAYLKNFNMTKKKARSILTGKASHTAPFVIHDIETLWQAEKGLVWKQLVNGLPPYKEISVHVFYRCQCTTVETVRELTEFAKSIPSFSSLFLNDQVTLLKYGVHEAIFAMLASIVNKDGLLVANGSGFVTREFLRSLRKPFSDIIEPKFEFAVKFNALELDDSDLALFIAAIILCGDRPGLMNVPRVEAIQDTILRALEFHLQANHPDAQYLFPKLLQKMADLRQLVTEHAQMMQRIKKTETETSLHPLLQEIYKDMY
Chain of Peroxisome proliferator-activated receptor gamma (Homo sapiens) (P37231 whole entry, looked up, the tested form may be a part): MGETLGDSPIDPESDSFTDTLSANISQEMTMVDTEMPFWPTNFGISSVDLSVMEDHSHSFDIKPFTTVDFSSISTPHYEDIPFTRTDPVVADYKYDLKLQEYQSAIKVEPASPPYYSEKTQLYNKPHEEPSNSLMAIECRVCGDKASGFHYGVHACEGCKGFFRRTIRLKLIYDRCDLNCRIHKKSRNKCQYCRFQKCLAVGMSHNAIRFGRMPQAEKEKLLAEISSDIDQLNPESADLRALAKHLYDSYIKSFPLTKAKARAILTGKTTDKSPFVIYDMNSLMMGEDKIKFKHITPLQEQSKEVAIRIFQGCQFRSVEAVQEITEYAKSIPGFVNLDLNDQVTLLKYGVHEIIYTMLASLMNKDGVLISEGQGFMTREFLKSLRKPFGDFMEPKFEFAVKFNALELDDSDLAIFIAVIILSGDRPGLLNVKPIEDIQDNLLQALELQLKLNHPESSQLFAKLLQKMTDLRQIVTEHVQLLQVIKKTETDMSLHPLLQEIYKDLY
Chain of Cellular tumor antigen p53 (Homo sapiens) (P04637 whole entry, looked up): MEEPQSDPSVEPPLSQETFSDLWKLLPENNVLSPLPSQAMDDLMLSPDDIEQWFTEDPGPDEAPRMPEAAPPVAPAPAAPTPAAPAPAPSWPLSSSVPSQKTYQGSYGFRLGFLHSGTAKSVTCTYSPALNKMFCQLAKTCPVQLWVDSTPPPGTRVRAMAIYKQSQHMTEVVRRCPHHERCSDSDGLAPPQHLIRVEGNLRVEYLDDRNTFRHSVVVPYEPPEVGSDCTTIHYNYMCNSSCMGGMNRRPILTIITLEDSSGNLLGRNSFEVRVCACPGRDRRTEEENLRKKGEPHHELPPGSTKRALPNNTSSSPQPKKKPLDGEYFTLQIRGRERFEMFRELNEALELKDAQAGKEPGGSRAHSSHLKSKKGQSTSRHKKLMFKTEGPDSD
Chain of Myc proto-oncogene protein (Homo sapiens) (P01106 whole entry, looked up, the tested form may be a part): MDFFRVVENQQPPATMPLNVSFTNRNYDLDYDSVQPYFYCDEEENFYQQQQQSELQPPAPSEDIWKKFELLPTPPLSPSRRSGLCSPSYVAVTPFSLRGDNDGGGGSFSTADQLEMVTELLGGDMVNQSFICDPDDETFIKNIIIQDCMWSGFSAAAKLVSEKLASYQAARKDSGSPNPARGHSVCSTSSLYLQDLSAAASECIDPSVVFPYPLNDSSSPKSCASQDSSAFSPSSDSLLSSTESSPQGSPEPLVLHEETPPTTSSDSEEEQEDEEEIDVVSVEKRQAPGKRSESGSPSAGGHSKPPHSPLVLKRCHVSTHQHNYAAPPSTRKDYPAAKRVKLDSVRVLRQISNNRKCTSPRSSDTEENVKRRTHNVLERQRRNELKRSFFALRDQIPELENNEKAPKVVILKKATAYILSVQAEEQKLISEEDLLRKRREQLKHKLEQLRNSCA
Chain of human Peroxisome Proliferator-activated Receptor alpha (PPARa), PPARA (gene 5465) (Q07869 whole entry, looked up): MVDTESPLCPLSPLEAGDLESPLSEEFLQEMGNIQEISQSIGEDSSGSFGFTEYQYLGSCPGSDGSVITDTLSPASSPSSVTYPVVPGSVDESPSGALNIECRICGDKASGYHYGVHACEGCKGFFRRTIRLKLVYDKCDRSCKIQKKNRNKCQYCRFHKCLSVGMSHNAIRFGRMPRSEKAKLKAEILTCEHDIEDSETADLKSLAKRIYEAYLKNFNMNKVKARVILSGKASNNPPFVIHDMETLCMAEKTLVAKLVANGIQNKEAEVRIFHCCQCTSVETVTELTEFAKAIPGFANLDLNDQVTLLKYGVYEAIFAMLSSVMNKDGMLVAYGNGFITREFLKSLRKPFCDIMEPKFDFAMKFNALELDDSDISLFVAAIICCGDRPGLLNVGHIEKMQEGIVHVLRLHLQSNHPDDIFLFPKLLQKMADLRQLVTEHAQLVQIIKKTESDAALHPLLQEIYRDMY
Chain of Nuclear receptor subfamily 1 group I member 2 (Homo sapiens) (O75469 whole entry, looked up, the tested form may be a part): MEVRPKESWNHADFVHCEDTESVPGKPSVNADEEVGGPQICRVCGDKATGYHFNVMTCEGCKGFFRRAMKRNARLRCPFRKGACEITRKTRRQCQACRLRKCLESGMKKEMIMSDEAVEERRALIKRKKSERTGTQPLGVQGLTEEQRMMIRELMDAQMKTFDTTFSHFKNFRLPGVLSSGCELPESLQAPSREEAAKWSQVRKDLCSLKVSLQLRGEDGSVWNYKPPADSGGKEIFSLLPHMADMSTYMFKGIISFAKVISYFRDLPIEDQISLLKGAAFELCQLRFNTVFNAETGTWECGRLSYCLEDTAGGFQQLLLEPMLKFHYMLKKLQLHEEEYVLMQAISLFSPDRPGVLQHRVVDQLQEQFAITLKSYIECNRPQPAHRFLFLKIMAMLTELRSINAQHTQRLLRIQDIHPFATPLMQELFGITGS
Chain of human RAR-related Orphan Receptor beta (RORb), RORB (gene 6096) (Q92753 whole entry, looked up, the tested form may be a part): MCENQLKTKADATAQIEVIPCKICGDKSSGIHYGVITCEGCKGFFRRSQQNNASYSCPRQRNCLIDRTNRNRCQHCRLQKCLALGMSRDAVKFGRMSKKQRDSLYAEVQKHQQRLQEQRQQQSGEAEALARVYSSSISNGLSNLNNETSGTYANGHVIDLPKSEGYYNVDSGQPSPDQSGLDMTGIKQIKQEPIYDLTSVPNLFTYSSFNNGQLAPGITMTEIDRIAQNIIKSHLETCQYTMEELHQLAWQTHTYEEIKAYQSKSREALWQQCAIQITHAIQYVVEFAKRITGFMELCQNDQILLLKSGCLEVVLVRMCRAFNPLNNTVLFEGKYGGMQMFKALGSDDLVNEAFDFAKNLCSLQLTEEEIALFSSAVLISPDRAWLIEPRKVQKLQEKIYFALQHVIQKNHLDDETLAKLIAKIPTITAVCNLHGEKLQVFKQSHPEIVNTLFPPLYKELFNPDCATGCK
Chain of Retinoic acid receptor alpha (Homo sapiens) (P10276 whole entry, looked up, the tested form may be a part): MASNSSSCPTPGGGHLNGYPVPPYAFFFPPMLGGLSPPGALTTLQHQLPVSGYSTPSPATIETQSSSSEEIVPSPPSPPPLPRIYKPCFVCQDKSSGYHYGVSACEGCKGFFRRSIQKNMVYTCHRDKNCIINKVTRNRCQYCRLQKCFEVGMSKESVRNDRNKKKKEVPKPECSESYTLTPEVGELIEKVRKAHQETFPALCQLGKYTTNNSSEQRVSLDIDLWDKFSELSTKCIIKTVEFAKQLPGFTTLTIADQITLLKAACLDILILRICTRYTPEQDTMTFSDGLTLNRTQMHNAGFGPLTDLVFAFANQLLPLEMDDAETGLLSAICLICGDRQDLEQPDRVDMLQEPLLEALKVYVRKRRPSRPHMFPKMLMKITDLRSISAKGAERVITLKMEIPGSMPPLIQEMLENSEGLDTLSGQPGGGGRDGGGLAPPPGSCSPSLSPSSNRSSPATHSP
Chain of human Retinoic Acid Receptor gamma (RARg), RARG (gene 5916) (P13631 whole entry, looked up, the tested form may be a part): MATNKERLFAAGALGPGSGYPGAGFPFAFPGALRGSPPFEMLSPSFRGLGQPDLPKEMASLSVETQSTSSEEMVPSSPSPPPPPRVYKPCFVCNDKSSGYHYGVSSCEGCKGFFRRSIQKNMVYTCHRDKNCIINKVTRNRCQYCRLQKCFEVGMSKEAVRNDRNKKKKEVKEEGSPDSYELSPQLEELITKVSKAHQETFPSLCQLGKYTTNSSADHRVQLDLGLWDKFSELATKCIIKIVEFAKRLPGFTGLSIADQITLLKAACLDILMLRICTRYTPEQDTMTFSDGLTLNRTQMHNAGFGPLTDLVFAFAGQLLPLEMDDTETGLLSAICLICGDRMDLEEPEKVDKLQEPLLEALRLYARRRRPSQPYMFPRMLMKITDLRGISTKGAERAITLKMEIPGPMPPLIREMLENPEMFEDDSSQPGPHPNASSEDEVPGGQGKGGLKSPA

Consider `Cc1ccc(CCl)cc1`, for which the compound was classed as inactive in assay [1], in assay [2], in assay [3], in assay [4], in [5] and in [6]. In addition, the result in assay [7] and in assay [8] was inactive.
What is called AC50 is the concentration giving half of the maximal activity seen. Take `CC(C)[C@H](C(=O)OC(C#N)c1cccc(Oc2ccccc2)c1)c1ccc(OC(F)F)cc1` (stereo partly drawn): the call in assay [1], in assay [2], in assay [3], in [4], in assay [5] and in [6] was inactive. In addition, the compound was called inactive in assay [8]. Besides, the AC50 in assay [9] was 0.693 µM (active).
Consider `C=C(C)C(=O)OCC(CC)CCCC` (stereo not drawn), for which the compound was classed as inactive in assay [1], in assay [2], in assay [3], in assay [4], in [5] and in assay [6]. Besides, the call in assay [8] and in assay [9] was inactive.
Turning to `Clc1ccc(C(Cl)(Cl)Cl)cn1`, the call in [1], in assay [2], in assay [3], in assay [4], in [5] and in assay [6] was inactive. Further, the call in assay [8] was inactive.
As to `O=C/C(Cl)=C(/Cl)C(=O)O`, the call in assay [1], in [2], in [7], in assay [10], in [9] and in [11] was inactive. Besides, the AC50 in assay [3] is 35.2 µM (active); in [4], 26.1 µM (active); in assay [5], 144 µM (active); in assay [8] it was 46.7 µM (active).
Turning to `OC[C@@H](O)[C@H]1O[C@@H]2O[C@H](C(Cl)(Cl)Cl)O[C@@H]2[C@H]1O`, the compound was classed as inactive in assay [1], in [2], in assay [3], in assay [4], in assay [5] and in [7]. Besides, the result in [12], in assay [8], in assay [13] and in assay [11] was inactive.
For the compound `ClCc1ccccc1CCl`, the result in [1] and in [9] was inactive. In addition, the AC50 is 33.4 µM (active) in assay [2]; 25.1 µM (active) in assay [3]; 8.19 µM (active) in assay [4]; 21.2 µM (active) in [5]; 50.7 µM (active) in assay [6]; 2.49 µM (active) in assay [8].
As to `FC(F)OCC(F)(F)C(F)(F)F`, the compound was called inactive in [1], in assay [2], in assay [3], in assay [4], in assay [5] and in assay [6]. The compound was called inactive in assay [10] and in assay [9].
Take `O=[N+]([O-])c1cc([As](=O)(O)O)ccc1O`: the call in assay [1], in assay [2], in assay [3], in assay [4], in assay [5] and in assay [6] was inactive. Moreover, the call in [10] and in [11] was inactive.
As to `CC(C)CP(=S)(S)CC(C)C`, the outcome in assay [1], in assay [2], in assay [3], in assay [4], in assay [5] and in [6] was inactive. Further, the outcome in [12], in assay [8], in assay [13] and in assay [11] was inactive. In assay [9], the AC50 is 59.1 µM (active).
Consider `CC[N+](CC)(CC)CC`, for which the call in assay [1], in assay [2], in [3], in assay [4], in assay [5] and in assay [7] was inactive. Further, the result in assay [8] and in assay [9] was inactive.
For the compound `CC(C)O.CC(C)O.OCCN(CCO)CCO.OCCN(CCO)CCO.[Ti]`, the compound was called inactive in assay [1], in assay [2], in assay [3], in [4], in assay [5] and in assay [14]. Also, the outcome in assay [15], in assay [16], in assay [17], in [7], in assay [18] and in assay [19] was inactive. For the same compound, the result in assay [9] and in [11] was inactive.
